A short description of assay [1]: NFAT Signaling Pathway (AID 444; active = well fitted curve in either direction with a large enough effect, not every such curve was filed as active;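 also: carbachol stimulus at about its EC50 of 1 µM final; % is scaled to controls: 0 for no effect and ±100 for the full control effect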). The note with it: Jurkat NFAT-bla M1, carbachol, beta-lactamase ratio, 5 h; at 38 µM (top of the series). An outline of the steps:
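Read-out: CCF4 FRET ratio (460 nm/530 nm) after 1 h RT dye loading, used for %activity and AC50 from titration series. Cells: Jurkat NFAT-β-lactamase/M1 line, treated with compound plus 1 uM carbachol for 5 h, 37 °C.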

Assay [2] deals with Glucocorticoid receptor (Homo sapiens) (UniProt P04150). The assay can be described thus: GR-GFP Redistribution (AID 450;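 active = compounds whose dose series gives a full or clear partial fitted curve of increased nuclear translocation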; also: potency is read from the fitted curve at half-maximal effect). The note with it: U2OS GR-GFP nuclear translocation, laser cytometry, 2 h.
Sequence of Glucocorticoid receptor (Homo sapiens) (P04150 whole entry, looked up, the tested form may be a part): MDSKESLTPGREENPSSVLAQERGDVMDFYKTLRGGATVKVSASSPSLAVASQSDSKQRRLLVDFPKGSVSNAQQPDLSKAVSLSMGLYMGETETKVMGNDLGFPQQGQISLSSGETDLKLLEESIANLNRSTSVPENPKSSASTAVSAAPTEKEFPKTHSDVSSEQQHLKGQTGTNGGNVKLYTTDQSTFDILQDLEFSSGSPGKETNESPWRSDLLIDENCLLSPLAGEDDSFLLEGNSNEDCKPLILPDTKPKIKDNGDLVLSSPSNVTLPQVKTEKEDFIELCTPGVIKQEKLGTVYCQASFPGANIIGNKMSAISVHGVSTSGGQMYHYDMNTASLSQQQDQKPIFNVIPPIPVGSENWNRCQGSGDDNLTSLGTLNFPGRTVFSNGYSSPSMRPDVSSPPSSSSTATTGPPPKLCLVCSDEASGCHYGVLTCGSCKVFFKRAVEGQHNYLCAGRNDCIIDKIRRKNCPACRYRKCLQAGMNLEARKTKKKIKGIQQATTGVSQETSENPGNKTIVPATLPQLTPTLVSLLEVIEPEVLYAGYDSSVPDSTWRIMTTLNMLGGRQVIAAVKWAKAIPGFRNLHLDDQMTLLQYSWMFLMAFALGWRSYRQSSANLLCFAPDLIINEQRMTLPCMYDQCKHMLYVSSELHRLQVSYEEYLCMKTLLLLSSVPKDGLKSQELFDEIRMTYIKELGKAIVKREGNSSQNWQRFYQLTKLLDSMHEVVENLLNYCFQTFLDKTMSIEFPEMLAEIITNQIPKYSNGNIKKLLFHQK
The target is the same in assay [3]. The experiment in a line: GR-EFC Redistribution (AID 451; calls by dose curve; also: potency is read from the fitted curve at half-maximal effect). The settings on record: CHO-K1 GR-EFC translocation, beta-gal luminescence, 2 h. An outline of the steps: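 Translocation of GR-ED fusion to nuclear EA restores b-gal, read by luminescence after 1 h room-temperature detection. Engineered CHO-K1 biosensor cells, 1,000/well, exposed 2 h at 37 C to titrations up to 46 uM final.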

The target of assay [4] is 3',5'-cyclic-AMP phosphodiesterase 4B (Homo sapiens) (UniProt Q07343). The experiment in a line: qHTS Assay for Inhibitors of PDE-IV (AID 607; active = well fitted activation curve with a large enough effect in the main read-out, with a control signal flat, not every such curve was filed as active; also: % of control where 0% means no effect). The settings on record: HEK293 ACTOne CNG channel cells, membrane potential fluorescence; series mostly up to 22.9 µM. The procedure, abridged:
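Cell-based read-out of cAMP via a modified cyclic nucleotide-gated channel and membrane potential dye (535/590 nm) in HEK293 cells expressing PDE4 endogenously. Compounds tested up to 22.9 uM final; 100 uM RO 20-1724 reference.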

Assay [5] concerns the target Guanine nucleotide-binding protein G(i) subunit alpha-1 (Homo sapiens) (UniProt P63096). The assay can be described thus: qHTS Assay for Inhibitors of RGS12 GoLoco Motif Activity (Green Fluorophore) (AID 879).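 Also: 0% = labeled peptide with Gαi1 and full inhibition = labeled peptide alone without protein; negative values mean loss of peptide binding seen as reduced polarization.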 The settings on record: Galphai1/FITC-RGS12 GoLoco peptide, fluorescence polarization; series mostly up to 57.1 µM. An outline of the steps:
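A drop in FITC polarization marked displacement of the FITC-tagged RGS12 GoLoco peptide (10 nM) from Gαi1 (50 nM). Compounds were incubated 10 min at room temperature in Tris pH 7.5 buffer containing 150 mM NaCl, 0.1 mM GDP and 0.05% NP40; unlabeled peptide titration served as control.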
(In general: In qHTS, concentration-response curves come from the screen itself.)

The target of assay [6] is Muscarinic acetylcholine receptor M1 (Rattus norvegicus) (UniProt P08482). The assay can be described thus: qHTS Assay for Antagonists of Acetylcholine Muscarinic M1 Receptor: Measurement of IP-One Response (AID 944). Also: nearly all actives have a fitted effect of over 75% in size. The settings on record: CHO-M1 cells, IP-One HTRF, antagonist mode; series mostly up to 46.1 µM. The procedure, abridged: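 IP1 accumulation measured via TR-FRET between d2-IP1 and Eu-cryptate anti-IP1 antibody after carbachol (200 nM, EC80) stimulation for 30 min; rat M1-transfected CHO cells received compound 10 min before agonist.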
Sequence of Muscarinic acetylcholine receptor M1 (Rattus norvegicus) (P08482 whole entry, looked up): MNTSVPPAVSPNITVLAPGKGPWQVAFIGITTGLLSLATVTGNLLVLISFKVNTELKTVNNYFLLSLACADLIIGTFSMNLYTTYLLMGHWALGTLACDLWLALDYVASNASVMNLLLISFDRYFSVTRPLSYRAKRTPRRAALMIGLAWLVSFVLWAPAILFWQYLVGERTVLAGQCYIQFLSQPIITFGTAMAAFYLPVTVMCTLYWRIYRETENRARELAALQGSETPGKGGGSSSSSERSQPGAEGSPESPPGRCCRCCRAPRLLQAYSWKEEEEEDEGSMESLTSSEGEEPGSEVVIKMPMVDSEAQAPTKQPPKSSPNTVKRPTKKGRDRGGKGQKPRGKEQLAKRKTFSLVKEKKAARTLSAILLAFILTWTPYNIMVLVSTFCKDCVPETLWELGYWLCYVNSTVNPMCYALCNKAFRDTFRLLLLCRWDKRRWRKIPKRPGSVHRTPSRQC

Assay [7] addresses Pyruvate kinase (Leishmania mexicana) (UniProt Q27686). The experiment in a line: qHTS Validation Assay for Inhibitors of Leishmania Mexicana Pyruvate Kinase (AID 945).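 Also: 0% = DMSO only neutral control wells.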 The settings on record: purified L. mexicana pyruvate kinase, enzyme activity, E451W mutant enzyme; series mostly up to 57.5 µM. The procedure, abridged: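 Compounds are tested as eight-point concentration series. Reactions contain 0.2 nM LmPYK E451W, 0.5 mM PEP, 0.1 mM ADP, 7 mM MgCl2 and 50 mM KCl at pH 7.2, run 1 h at room temperature, then read by PKLight luminescence.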

Assay [8] addresses Pyruvate kinase PKM (Homo sapiens) (UniProt P14618). The experiment in a line: qHTS Assay for Activators of Human Muscle Pyruvate Kinase (AID 954; active = well fitted curve in the direction sought with a large enough effect, not every such curve was filed as active;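 also: 0% = uninhibited enzyme and -100% = no enzyme or full thiadiazolimine inhibition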). The note with it: purified human muscle pyruvate kinase, luciferase-coupled luminescence, 1 h; series mostly up to 57.5 µM. An outline of the steps: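 ATP production by PKM2 detected via luciferase luminescence after 1 h room-temperature reaction (0.1 nM enzyme, PEP at Km 0.5 mM, ADP 0.1 mM, pH 7.2 imidazole buffer). Inhibition scaled to no-enzyme control; activation referenced to 0.3 nM enzyme wells.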

In assay [9] the target is Alpha-galactosidase (Coffea arabica) (UniProt Q42656). The assay can be described thus: Counterscreen for Glucocerebrosidase Inhibitors: qHTS Assay for Coffee Bean alpha-Galactosidase at pH 4.5 (AID 957).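 Also: plate controls were enzyme alone for no effect and no enzyme for full effect.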 The note with it: purified coffee bean alpha-galactosidase, fluorogenic substrate; series mostly up to 76.9 µM. The procedure, abridged:
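Fluorogenic qHTS at pH 4.5 (citrate buffer with Tween-20): 2 nM enzyme, 80 uM 4-MU-alpha-galactoside substrate, compound titrated 0.7 nM to 77 uM, 20 min room temperature. Glycine/NaOH stop; 4-MU read Ex 365/Em 440; Hill-equation AC50 against no-enzyme and enzyme controls.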
(In general: The purpose of a counterscreen is to sort out artefacts and off-target activity.)

Assay [10] addresses Alpha-galactosidase A (Homo sapiens) (UniProt P06280). The assay can be described thus: Counterscreen for Glucocerebrosidase Inhibitors: qHTS Assay for Human alpha-Galactosidase at pH 4.5 (AID 992). Also: 0% is about no effect. The settings on record: purified enzyme, fluorogenic substrate; series mostly up to 76.9 µM. The procedure, abridged:
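Fluorogenic 1536-well qHTS at pH 4.5 (citrate, Tween-20): 2 nM enzyme, 80 uM 4-MU-alpha-galactoside, 20 min room temperature, NaOH/glycine stop. Titration 0.7 nM to 77 uM, data normalized to no-enzyme and full-activity controls, Hill-fitted AC50.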

Assay [11] has as its target alpha-glucosidase (Oryza sativa, rice) (UniProt Q653V4). The experiment in a line: Counterscreen for Glucocerebrosidase Inhibitors: qHTS Assay for Rice alpha-Glucosidase at pH 5.0 (AID 997).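 Also: 0% = full activity with enzyme and -100% = basal without enzyme.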 The settings on record: rice alpha-glucosidase enzyme activity; series mostly up to 76.9 µM. The procedure, abridged: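 Endpoint fluorogenic assay at pH 5.0: compounds (0.7 nM to 77 uM) titrated against 4 nM rice enzyme and 400 uM 4-MU-alpha-glucoside for 20 min at room temperature; NaOH/glycine stop, read ex 365/em 440 nm, Hill-fitted AC50.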

Assay [12] addresses Alpha-galactosidase (Coffea arabica) (UniProt Q42656). The assay can be described thus: Counterscreen for Glucocerebrosidase Inhibitors: qHTS Assay for Coffee Bean alpha-Galactosidase at pH 5.9 (AID 998).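 Also: plate controls were uninhibited enzyme for no effect and no-enzyme basal signal for full effect.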 The note with it: coffee bean alpha-galactosidase enzyme assay; series mostly up to 76.9 µM. An outline of the steps: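 Fluorogenic 4-MU substrate hydrolysis, 80 uM substrate and 2 nM coffee bean alpha-galactosidase, pH 5.9 citrate buffer, 20 min at room temperature, then NaOH/glycine stop. Titration 0.7 nM–77 uM, normalized to no-enzyme and enzyme controls, AC50 via Hill equation.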

Assay [13] deals with Zika virus NS2B-NS3 protease. The assay can be described thus: Primary screen GU AMC qHTS for Zika virus inhibitors (AID 1347154).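 Also: 0% = no-inhibitor control and -100% = no-enzyme control; nearly all actives have a fitted effect of over 70% in size.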 The settings on record: Zika NS2B-NS3 unlinked protease, AMC fluorogenic substrate; series mostly up to 54.1 µM. The procedure, abridged: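 Fluorogenic AMC-substrate cleavage by noncovalent NS2B-NS3 protease complex (25 nM, pH 8.0 Tris buffer with Tween 20) followed for 15 minutes at room temperature (~20% conversion). Percent inhibition from ex340/em450 signal change, fitted by 4-parameter Hill equation.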

The nature of assay [14]: Primary qHTS for small molecule stabilizers of the endoplasmic reticulum resident proteome: Secreted ER Calcium Modulated Protein (SERCaMP) assay (AID 1508630). Also: % is scaled to controls: 0 for no effect and ±100 for the full control effect. The note with it: SH-SY5Y GLuc-SERCaMP (Gaussia luciferase released on ER calcium loss) secretion, thapsigargin, luminescence; series mostly up to 38.4 µM. An outline of the steps: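 The SH-SY5Y reporter protocol was run at 3 concentrations up to 38.3 uM (primary) or 11 concentrations (follow-up): 16 h compound, 100 nM thapsigargin for 4 h, then extracellular luciferase luminescence.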

For assay [15], the target named is Mitogen-activated protein kinase 10 (Mus musculus) (UniProt Q61831). The assay can be described thus: JNK3 AlphaScreen Assay (AID 530; active = well fitted curve in either direction with a large enough effect, not every such curve was filed as active;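 also: kinase came from lysate of stimulated human HepG2 cells; signal reports phosphorylation of biotinylated GST-cJun 1-79 at Ser73 with 10 µM ATP; % is scaled to controls: 0 for no effect and ±100 for the full control effect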). The settings on record: JNK3 lysate, c-Jun phosphorylation; series mostly up to 57.1 µM. The procedure, abridged: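 qHTS titrations with 15 min compound pre-incubation before adding ATP (10 uM final). Read-out: AlphaScreen of Ser73-phosphorylated biotin-GST-cJun using HepG2 lysate JNK3 activated by IL-1β and TNFα.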
(In general: Bead proximity is the source of the signal in Alpha formats.)

Assay [16] is described as follows: qHTS Assay for Lipid Storage Modulators (AID 1519; calls by dose curve). The note with it: Drosophila S3 cells, BODIPY lipid droplet/cell ratio, laser cytometry, cells loaded with oleic acid; for activity change, negative = inhibition: at 57.5 µM (top of the series). The procedure, abridged:
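Cells seeded at 5,000 per well were treated with compounds over a concentration series and loaded with oleic acid (400 uM, as added). Lipid droplet fluorescence (488 nm excitation, 500-530 nm channel) was read by laser-scanning cytometry and normalized to 20 uM Triacsin C.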

The target of assay [17] is Ubiquitin carboxyl-terminal hydrolase 1 (Homo sapiens) (UniProt O94782). The experiment in a line: Inhibitors of USP1/UAF1: Pilot qHTS (AID 504865).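 Also: rhodamine fluorescence freed from ubiquitin-rhodamine substrate followed over time; top concentration of the series differs between compounds; % is scaled to controls: 0 for no effect and ±100 for the full control effect; nearly all actives have a fitted effect of over 35% in size.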 The settings on record: purified USP1/UAF1, Ub-rhodamine cleavage fluorescence; series mostly up to 114 µM. An outline of the steps:
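USP1/UAF1 complex (1nM) preincubated with compound 15 min at room temperature, then Ub-Rho substrate (150nM final) added. Fluorescence read kinetically at 480/540 nm, 6 reads every 60 seconds. Buffer: 50mM HEPES pH 7.8, 0.5mM EDTA, 0.1 mg/ml BSA, 1mM TCEP, 0.01% Tween-20.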

Assay [18] has as its target DNA dC->dU-editing enzyme APOBEC-3G (Homo sapiens) (UniProt Q9HC16). The experiment in a line: qHTS for inhibitors of Vif-A3G interactions: Validation (AID 588379). Also: 0% is about no effect. The note with it: Vif-A3G protein interaction assay; series mostly up to 46.1 µM. An outline of the steps: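 Yellow fluorescence (Ex 488, Em 500-530) of Vif-coexpressing HeLa A3G-eYFP cells, scanned by Acumen cytometer, reports blocked A3G degradation. Cells plated at 700/well overnight at 37 deg C before compound addition, then a further overnight compound incubation at 37 deg C.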

Assay [19] is described as follows: Stat Signaling Pathway (AID 446; active = well fitted curve in either direction with a large enough effect, not every such curve was filed as active;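 also: ME-180 cervical cancer cells given 40 pM IL-6 alongside compound; SIE-controlled beta-lactamase reporter measured as 460/530 nm FRET emission ratio; % is scaled to controls: 0 for no effect and ±100 for the full control effect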). The note with it: ME-180 (cervical carcinoma) SIE beta-lactamase reporter, IL-6 stimulated, 5 h; series mostly up to 38 µM. An outline of the steps:
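FRET read-out (405 nm excitation, 460/530 nm emission) of a beta-lactamase reporter under a STAT-inducible element in ME-180 cervical carcinoma cells. Cells with compound receive 40 pM IL-6 for 5 h. Values are normalised to AC90 stimulation and AC90 JAK-inhibitor controls.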

Where [20] appears, read: measured here: cell count channel max response.
[21] abbreviates: measured here: lipid channel max response.

Each structure is given as a SMILES string. Values joined by “and” are separate entries in the source; they are usually repeats but may differ in a detail not shown here. Equal values may be shown once. Inconclusive results are not listed. Active and inactive are the calls of the source. Unless noted, calls follow the shape of the dose curve; as a rule, active = well fitted curve in the direction sought with a large enough effect; inconclusive = small, poorly fitted or top-dose-only effect, or another doubt; inactive = no such curve, though single readings can be large; an effect the other way counts as inactive or inconclusive. Bounds are passed on as bounds.

Sequence of Pyruvate kinase (Leishmania mexicana) (Q27686 2-499 E452W): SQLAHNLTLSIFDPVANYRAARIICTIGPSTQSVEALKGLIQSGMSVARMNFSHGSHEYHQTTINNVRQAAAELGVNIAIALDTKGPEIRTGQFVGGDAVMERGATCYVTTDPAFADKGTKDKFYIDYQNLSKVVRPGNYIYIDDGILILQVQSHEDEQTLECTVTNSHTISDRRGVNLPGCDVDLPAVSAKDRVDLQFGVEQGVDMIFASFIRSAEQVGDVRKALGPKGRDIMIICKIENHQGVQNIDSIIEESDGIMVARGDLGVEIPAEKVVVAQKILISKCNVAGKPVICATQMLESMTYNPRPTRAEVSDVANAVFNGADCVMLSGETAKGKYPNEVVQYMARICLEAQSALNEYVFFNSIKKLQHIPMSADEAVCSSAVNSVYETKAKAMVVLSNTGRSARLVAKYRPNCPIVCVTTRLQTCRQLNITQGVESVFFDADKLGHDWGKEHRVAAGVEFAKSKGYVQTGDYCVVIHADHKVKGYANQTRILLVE
Sequence of 3',5'-cyclic-AMP phosphodiesterase 4B (Homo sapiens) (Q07343 whole entry, looked up): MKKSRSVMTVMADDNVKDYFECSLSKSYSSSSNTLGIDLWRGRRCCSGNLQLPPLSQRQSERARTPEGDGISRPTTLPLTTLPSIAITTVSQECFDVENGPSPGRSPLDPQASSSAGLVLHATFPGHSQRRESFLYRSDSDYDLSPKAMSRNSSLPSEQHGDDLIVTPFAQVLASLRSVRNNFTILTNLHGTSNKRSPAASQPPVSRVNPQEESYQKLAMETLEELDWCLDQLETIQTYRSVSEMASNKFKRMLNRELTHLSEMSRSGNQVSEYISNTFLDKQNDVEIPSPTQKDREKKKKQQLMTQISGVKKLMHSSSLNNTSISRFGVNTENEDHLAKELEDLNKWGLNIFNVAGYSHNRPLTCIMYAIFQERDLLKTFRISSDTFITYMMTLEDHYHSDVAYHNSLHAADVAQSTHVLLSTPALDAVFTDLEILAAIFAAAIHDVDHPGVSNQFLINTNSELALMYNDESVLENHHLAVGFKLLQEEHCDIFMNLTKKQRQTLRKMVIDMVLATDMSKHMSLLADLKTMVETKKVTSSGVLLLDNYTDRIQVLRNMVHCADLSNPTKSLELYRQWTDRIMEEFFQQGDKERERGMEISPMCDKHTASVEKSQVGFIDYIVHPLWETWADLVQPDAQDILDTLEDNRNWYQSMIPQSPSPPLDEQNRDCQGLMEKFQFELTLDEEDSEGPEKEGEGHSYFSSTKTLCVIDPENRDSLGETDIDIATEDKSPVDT
Sequence of DNA dC->dU-editing enzyme APOBEC-3G (Homo sapiens) (Q9HC16 whole entry, looked up): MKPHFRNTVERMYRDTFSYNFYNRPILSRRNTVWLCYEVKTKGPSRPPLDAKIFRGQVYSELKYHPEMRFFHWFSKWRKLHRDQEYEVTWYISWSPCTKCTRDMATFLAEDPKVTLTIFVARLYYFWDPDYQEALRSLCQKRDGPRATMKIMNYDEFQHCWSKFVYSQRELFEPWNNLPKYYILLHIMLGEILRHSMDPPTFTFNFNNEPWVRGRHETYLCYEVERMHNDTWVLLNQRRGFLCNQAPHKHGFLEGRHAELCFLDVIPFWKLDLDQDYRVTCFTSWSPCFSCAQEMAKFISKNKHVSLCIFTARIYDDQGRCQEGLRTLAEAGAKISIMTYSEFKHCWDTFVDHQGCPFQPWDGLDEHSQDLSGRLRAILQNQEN
Sequence of Alpha-galactosidase (Coffea arabica) (Q42656 whole entry, looked up): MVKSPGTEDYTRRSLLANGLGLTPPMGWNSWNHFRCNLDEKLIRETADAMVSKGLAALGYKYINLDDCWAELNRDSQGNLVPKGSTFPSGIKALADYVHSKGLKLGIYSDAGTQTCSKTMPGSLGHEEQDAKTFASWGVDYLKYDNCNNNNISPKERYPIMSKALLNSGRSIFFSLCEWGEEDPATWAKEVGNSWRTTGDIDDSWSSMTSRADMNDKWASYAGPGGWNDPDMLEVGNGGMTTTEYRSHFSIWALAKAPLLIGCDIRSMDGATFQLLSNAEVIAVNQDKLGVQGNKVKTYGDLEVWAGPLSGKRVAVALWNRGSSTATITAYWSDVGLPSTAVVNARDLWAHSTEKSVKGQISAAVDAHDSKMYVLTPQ
Sequence of Pyruvate kinase PKM (Homo sapiens) (P14618 whole entry, looked up): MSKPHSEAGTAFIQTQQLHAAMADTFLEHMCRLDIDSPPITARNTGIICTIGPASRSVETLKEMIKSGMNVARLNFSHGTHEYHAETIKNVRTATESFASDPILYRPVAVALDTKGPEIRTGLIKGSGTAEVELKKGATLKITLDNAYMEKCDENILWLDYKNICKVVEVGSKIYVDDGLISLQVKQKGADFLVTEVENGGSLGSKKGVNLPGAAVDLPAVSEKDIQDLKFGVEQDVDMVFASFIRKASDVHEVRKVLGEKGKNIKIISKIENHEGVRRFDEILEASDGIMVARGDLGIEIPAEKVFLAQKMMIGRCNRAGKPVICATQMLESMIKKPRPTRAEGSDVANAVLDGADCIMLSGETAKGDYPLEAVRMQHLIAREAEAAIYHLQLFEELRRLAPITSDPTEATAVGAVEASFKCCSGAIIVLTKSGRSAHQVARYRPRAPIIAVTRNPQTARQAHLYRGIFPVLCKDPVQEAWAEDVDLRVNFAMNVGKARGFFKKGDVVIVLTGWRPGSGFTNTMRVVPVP
Sequence of Alpha-galactosidase A (Homo sapiens) (P06280 whole entry, looked up): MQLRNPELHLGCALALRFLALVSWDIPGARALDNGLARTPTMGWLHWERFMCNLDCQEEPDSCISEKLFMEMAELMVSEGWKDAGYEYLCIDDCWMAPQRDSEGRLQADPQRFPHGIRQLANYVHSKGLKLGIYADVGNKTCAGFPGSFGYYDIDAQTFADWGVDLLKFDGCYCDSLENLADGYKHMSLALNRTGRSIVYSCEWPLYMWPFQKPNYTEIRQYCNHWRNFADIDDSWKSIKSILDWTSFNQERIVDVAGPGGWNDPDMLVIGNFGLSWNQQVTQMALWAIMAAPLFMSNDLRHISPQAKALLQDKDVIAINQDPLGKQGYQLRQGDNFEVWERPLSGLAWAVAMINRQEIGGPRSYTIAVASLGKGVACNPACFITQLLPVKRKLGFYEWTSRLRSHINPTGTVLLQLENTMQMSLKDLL
Sequence of Guanine nucleotide-binding protein G(i) subunit alpha-1 (Homo sapiens) (P63096 whole entry, looked up): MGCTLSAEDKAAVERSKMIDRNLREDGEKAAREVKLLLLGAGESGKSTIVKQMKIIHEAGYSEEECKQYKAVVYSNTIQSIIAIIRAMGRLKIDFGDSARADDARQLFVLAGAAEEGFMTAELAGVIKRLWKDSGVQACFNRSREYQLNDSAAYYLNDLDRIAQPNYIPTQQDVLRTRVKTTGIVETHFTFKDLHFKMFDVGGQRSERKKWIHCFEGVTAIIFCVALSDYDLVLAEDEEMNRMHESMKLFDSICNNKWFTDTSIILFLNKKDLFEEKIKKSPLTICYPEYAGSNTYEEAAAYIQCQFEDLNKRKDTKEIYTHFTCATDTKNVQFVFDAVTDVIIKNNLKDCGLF

Consider `COc1ccc(CCN)cc1O`, for which the activity change, negative = inhibition in [1] is -3.06% (inactive). Further, the Potency in assay [2] and in [3] was > 46 µM (inactive) in each case. Further, the Potency entry in [4], in [6], in [13] and in assay [14] was “inactive” each time. In addition, the result in assay [5], in assay [7], in assay [8], in assay [9], in [10] and in [11] was inactive. Further, the result in [12] was inactive.

Take `Cc1ccc2c(c1)Cc1c(C(=O)NN3CCCCC3)nn(-c3ccc(Cl)cc3Cl)c1-2`: the Potency entry in [13] is “inactive”.

Take `NC(N)=NCCCCCCCCCCN=C(N)N`: the Potency in assay [2] and in assay [3] was > 46 µM (inactive) in each case. In assay [15], the result was inactive. Also, the Potency entry in assay [4], in [17], in [18], in assay [13] and in assay [14] was “inactive” throughout. The activity change, negative = inhibition in assay [16] was -3.22% (inactive). Besides, the max response came to 7.9% in [16] (setting [20]) and 7.14% in assay [16] (setting [21]).

For the molecule `N[C@H](CCCCCP(=O)(O)O)C(=O)O`, the activity change, negative = inhibition in assay [1] is 7.92% (inactive) and -0.366% (inactive); in assay [16], -3.15% (inactive). Further, the molecule was classed as inactive in assay [19], in assay [15], in assay [5], in assay [7], in assay [8] and in assay [9]. The molecule was called inactive in assay [10], in assay [11] and in assay [12]. Further, the Potency in [2] was > 46 µM (inactive). For the same molecule, the Potency entry in [4], in [6], in assay [17], in [18], in [13] and in assay [14] was “inactive” throughout. The max response was -11.8% in [16] (setting [20]) and -15.1% in assay [16] (setting [21]).

Regarding `N[C@@H](Cn1cc(I)c(=O)[nH]c1=O)C(=O)O`, the Potency in assay [2] was > 46 µM (inactive). Besides, the call in assay [5], in assay [7], in assay [8], in assay [9], in assay [10] and in assay [11] was inactive. The molecule was called inactive in assay [12]. The Potency entry in assay [6], in [18], in [13] and in assay [14] was “inactive” throughout. Besides, in [16], the activity change, negative = inhibition is 1.49% (inactive) and 0.139% (inactive). In addition, the max response in [16] (setting [20]) is 1.2% and -23.8%; in assay [16] (setting [21]) it was 4.16% and -23.5%.

Values taken from PubChem BioAssay (NCATS).
